# Columns and labels:
# [1] = molecular target: Sphingosine kinase 1 (Homo sapiens) (UniProt Q9NYA1); conditions: at 1 µM;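 further: mean SPHK1 inhibition value reported from the GSK PKIS kinase panel screen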
# [2] = molecular target: T1, Sphingosine kinase 2 (Homo sapiens) (UniProt Q9NRA0); conditions: at 0.1 µM
# T1 sequence (whole entry): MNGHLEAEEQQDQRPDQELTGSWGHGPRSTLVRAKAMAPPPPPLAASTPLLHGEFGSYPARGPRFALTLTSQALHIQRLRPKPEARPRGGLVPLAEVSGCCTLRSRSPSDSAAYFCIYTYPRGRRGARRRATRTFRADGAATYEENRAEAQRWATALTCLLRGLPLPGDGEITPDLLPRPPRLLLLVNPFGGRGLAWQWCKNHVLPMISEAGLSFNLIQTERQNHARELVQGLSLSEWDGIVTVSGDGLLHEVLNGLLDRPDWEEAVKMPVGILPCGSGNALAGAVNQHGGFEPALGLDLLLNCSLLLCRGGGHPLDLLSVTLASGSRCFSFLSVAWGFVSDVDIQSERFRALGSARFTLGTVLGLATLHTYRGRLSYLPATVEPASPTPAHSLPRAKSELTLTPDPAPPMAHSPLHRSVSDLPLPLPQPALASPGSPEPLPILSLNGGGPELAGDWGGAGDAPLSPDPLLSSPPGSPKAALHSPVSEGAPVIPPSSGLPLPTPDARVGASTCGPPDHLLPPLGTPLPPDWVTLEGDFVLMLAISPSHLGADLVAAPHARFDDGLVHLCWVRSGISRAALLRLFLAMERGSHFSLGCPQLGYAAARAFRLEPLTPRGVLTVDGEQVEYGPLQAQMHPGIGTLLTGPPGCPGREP
# [3] = molecular target: T1, Sphingosine kinase 2 (Homo sapiens); conditions: at 1 µM
# [4] = molecular target: Casein kinase II subunit alpha (Homo sapiens) (UniProt P68400); conditions: at 0.1 µM
# Chain of Casein kinase II subunit alpha (Homo sapiens) (P68400 whole entry, looked up): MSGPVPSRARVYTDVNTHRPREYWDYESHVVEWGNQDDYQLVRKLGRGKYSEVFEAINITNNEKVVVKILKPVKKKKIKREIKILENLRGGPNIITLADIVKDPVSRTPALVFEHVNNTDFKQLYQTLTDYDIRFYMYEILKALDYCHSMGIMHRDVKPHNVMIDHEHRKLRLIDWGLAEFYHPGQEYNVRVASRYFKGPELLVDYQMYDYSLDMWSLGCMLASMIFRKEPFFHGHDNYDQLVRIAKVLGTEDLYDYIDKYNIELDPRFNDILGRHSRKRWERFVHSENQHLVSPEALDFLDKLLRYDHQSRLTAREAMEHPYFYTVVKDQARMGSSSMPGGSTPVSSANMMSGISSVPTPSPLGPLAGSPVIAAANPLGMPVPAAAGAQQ
# [5] = molecular target: Casein kinase II subunit alpha (Homo sapiens) (UniProt P68400); conditions: at 1 µM
# [6] = molecular target: T2, Inhibitor of nuclear factor kappa-B kinase subunit alpha (Homo sapiens) (UniProt O15111); conditions: at 0.1 µM
# T2 sequence (whole entry): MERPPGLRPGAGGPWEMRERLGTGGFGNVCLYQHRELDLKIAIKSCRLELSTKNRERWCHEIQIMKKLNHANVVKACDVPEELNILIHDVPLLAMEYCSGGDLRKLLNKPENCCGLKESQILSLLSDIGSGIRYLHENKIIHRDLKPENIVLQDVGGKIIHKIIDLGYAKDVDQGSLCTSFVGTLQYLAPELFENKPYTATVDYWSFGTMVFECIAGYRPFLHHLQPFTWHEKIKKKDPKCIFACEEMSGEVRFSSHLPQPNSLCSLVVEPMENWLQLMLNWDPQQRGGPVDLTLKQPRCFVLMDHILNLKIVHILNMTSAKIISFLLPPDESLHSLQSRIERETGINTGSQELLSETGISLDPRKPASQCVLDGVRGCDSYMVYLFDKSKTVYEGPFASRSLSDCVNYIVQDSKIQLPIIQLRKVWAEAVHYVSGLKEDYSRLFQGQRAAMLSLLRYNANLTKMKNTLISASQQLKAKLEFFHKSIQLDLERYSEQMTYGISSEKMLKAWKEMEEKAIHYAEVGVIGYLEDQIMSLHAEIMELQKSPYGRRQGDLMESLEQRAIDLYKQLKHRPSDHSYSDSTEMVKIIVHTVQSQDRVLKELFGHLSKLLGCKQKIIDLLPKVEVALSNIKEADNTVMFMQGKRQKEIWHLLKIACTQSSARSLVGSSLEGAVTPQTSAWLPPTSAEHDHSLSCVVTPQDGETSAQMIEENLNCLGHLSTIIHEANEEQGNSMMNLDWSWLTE
# [7] = molecular target: T2, Inhibitor of nuclear factor kappa-B kinase subunit alpha (Homo sapiens); conditions: at 1 µM
# [8] = molecular target: T3, Inhibitor of nuclear factor kappa-B kinase subunit beta (Homo sapiens) (UniProt O14920); conditions: at 0.1 µM
# T3 sequence (whole entry): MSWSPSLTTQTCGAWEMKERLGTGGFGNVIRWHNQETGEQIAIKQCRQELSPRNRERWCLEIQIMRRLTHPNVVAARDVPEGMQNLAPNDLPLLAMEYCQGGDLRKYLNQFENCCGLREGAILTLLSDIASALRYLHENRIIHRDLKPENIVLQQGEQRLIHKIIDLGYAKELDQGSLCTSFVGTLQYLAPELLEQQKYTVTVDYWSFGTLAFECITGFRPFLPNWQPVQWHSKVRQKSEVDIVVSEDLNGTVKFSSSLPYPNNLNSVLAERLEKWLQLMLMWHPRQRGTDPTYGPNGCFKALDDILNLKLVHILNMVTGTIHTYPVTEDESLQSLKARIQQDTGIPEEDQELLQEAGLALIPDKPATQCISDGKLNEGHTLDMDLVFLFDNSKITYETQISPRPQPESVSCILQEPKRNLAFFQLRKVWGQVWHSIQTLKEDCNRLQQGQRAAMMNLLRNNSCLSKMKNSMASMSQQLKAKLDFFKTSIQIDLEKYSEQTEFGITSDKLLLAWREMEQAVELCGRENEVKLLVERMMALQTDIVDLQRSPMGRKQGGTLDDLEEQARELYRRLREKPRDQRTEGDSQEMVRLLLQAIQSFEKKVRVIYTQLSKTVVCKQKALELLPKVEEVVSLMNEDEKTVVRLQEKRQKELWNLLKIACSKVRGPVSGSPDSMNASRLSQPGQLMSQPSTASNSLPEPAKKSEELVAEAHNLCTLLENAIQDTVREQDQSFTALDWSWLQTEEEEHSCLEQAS
# [9] = molecular target: T3, Inhibitor of nuclear factor kappa-B kinase subunit beta (Homo sapiens); conditions: at 1 µM
# [10] = molecular target: T4, Inhibitor of nuclear factor kappa-B kinase subunit epsilon (Homo sapiens) (UniProt Q14164); conditions: at 0.1 µM
# T4 sequence (whole entry): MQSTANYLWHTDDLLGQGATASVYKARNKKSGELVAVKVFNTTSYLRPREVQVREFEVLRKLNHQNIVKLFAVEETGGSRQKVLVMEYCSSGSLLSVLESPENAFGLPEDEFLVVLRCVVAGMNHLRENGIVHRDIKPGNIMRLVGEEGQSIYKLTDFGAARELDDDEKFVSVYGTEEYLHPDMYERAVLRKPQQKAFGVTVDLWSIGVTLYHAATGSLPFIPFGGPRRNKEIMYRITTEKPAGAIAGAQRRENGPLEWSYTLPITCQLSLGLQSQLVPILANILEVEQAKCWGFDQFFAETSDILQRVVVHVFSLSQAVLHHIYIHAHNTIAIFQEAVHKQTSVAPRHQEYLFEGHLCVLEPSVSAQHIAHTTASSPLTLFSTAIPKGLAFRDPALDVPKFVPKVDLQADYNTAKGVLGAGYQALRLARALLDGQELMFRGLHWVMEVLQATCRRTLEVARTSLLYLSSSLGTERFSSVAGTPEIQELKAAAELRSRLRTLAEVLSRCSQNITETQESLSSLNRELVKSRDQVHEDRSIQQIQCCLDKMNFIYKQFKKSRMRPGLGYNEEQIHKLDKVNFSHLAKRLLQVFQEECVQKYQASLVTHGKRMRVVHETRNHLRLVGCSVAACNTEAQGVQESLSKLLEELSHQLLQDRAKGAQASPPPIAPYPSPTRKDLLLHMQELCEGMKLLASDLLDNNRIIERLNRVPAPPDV
# [11] = molecular target: T4, Inhibitor of nuclear factor kappa-B kinase subunit epsilon (Homo sapiens); conditions: at 1 µM
# [12] = molecular target: T5, Serine/threonine-protein kinase Nek1 (Homo sapiens) (UniProt Q96PY6); conditions: at 0.1 µM
# T5 sequence (whole entry): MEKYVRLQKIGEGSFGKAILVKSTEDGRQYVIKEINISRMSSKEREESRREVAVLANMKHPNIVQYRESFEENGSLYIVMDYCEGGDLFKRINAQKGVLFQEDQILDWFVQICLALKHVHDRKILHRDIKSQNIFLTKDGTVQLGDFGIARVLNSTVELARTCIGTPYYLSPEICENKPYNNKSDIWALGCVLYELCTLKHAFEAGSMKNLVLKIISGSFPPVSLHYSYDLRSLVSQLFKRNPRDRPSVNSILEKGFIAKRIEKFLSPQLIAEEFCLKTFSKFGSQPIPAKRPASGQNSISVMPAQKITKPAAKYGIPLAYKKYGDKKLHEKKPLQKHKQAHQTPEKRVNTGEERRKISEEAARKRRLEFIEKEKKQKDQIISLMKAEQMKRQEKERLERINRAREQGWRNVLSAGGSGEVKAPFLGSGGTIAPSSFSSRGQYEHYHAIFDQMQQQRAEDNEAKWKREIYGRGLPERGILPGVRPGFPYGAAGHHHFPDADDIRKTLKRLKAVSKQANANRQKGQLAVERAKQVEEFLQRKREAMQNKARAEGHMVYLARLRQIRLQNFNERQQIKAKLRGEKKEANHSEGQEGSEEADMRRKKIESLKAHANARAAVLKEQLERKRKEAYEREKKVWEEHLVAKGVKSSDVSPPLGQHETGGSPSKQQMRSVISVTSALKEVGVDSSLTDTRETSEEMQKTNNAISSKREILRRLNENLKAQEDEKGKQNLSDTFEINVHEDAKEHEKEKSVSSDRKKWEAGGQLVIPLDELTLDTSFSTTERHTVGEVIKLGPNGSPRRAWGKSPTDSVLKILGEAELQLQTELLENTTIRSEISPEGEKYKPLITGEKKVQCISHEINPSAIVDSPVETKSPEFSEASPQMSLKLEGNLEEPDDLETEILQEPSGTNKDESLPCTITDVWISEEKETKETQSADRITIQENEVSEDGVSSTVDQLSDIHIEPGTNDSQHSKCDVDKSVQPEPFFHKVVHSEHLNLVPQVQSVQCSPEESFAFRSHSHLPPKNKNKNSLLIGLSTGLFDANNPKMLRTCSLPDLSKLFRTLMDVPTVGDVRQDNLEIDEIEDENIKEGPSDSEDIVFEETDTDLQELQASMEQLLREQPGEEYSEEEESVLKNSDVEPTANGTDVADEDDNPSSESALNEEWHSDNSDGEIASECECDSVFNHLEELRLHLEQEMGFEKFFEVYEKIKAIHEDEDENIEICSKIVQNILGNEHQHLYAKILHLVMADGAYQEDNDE
# [13] = molecular target: T5, Serine/threonine-protein kinase Nek1 (Homo sapiens); conditions: at 1 µM
# [14] = molecular target: T6, Serine/threonine-protein kinase Nek2 (Homo sapiens) (UniProt P51955); conditions: at 0.1 µM
# T6 sequence (whole entry): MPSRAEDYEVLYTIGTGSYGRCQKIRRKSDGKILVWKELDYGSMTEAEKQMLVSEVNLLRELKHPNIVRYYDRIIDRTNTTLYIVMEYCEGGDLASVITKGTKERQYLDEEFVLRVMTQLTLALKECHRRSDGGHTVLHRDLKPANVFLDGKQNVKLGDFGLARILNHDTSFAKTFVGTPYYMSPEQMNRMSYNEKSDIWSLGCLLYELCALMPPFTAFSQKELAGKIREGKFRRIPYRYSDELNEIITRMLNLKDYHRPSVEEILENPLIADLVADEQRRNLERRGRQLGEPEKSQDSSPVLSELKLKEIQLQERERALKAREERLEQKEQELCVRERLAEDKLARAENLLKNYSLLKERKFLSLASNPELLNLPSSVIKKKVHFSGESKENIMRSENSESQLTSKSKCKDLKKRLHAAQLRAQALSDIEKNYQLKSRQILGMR
# [15] = molecular target: T6, Serine/threonine-protein kinase Nek2 (Homo sapiens); conditions: at 1 µM
# [16] = molecular target: Serine/threonine-protein kinase Nek6 (Homo sapiens) (UniProt Q9HC98); conditions: at 0.1 µM
# Chain of Serine/threonine-protein kinase Nek6 (Homo sapiens) (Q9HC98 whole entry): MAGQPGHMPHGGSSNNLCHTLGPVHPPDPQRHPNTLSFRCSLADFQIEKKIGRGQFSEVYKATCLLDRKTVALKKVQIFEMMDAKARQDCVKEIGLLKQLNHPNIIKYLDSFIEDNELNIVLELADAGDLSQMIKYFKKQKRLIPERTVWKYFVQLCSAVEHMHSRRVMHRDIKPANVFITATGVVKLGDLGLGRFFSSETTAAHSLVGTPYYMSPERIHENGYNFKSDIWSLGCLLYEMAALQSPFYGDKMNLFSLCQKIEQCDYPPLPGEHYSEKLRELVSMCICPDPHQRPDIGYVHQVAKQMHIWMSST
# [17] = molecular target: Serine/threonine-protein kinase Nek6 (Homo sapiens) (UniProt Q9HC98); conditions: at 1 µM
# [18] = molecular target: Serine/threonine-protein kinase Nek7 (Homo sapiens) (UniProt Q8TDX7); conditions: at 0.1 µM
# Chain of Serine/threonine-protein kinase Nek7 (Homo sapiens) (Q8TDX7 whole entry, looked up): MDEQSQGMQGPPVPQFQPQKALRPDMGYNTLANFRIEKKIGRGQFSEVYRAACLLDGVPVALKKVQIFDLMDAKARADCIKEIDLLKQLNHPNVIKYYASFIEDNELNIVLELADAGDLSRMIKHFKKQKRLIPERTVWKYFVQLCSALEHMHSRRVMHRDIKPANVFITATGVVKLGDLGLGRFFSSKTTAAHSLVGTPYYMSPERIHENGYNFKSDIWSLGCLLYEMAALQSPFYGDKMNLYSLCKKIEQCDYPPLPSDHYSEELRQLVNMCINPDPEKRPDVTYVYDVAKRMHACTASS
# [19] = molecular target: Serine/threonine-protein kinase Nek7 (Homo sapiens) (UniProt Q8TDX7); conditions: at 1 µM
# Chain of Sphingosine kinase 1 (Homo sapiens) (Q9NYA1 whole entry): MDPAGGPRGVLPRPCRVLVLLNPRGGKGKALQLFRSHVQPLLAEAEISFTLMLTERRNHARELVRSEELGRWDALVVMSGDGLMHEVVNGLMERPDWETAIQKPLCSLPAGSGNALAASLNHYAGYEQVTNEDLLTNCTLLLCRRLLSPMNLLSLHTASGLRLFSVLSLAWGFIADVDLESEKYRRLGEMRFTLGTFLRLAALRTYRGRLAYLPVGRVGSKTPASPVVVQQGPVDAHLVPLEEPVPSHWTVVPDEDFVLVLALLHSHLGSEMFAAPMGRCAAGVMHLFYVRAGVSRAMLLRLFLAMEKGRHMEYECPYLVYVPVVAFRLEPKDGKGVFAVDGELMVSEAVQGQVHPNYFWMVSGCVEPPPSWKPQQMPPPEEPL
smiles,measurement,setting,value
c1ccc(-c2n[nH]cc2-c2ccnc(-c3ccc(OCCN4CCOCC4)cc3)c2)nc1,inhibition,[1],-1.7%
same,inhibition,[2],0.79%
same,inhibition,[3],-2.14%
same,inhibition,[4],-3.28%
same,inhibition,[5],-4.72%
same,inhibition,[6],-2.42%
same,inhibition,[7],-8.48%
same,inhibition,[8],-4.16%
same,inhibition,[9],-6.86%
same,inhibition,[10],-5.44%
same,inhibition,[11],-6.6%
same,inhibition,[12],1.71%
same,inhibition,[13],-2.23%
same,inhibition,[14],-2.95%
same,inhibition,[15],-2.74%
same,inhibition,[16],-1.49%
same,inhibition,[17],-2.27%
same,inhibition,[18],-5.33%
same,inhibition,[19],-3.67%

# From ChEMBL document CHEMBL1961873, “Compounds: GSK PKIS; Assays: Nanosyn kinase panel” (2012)
